Source: PubChem BioAssay (EPA / NIEHS)
Records with an inconclusive call do not appear. Calls of active or inactive are those of the source. How the source made its calls, unless noted: active means hit-call score of the fitted dose curve at least 0.9, where 1 is the maximum; inactive means score below 0.9.

Experiments:
[1] = read-out: Interleukin-1 alpha (IL1a), IL1A (gene 3552); test: BSK_LPS_IL1a: BioMAP Diversity Plus: LPS Assay for Interleukin-1 alpha (IL1a) Biomarker Activity (AID 2283080); conditions: primary human HUVEC with PBMC; actives raise or lower the signal
Method in brief: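 Readout is IL-1a level by ELISA, 24 h post-dose, fitted as gain or loss relative to DMSO. System: LPS-activated human primary co-culture of vascular endothelium and peripheral blood mononuclear cells, with parallel SRB total-protein cytotoxicity.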

[2] = read-out: Monocyte Chemoattractant Protein-1 (MCP1), CCL2 (gene 6347); test: BSK_LPS_MCP1: BioMAP Diversity Plus: LPS Assay for Monocyte Chemoattractant Protein-1 (MCP1) Biomarker Activity (AID 2283081); conditions: primary human HUVEC with PBMC; actives raise or lower the signal;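 on AC50: co-culture stimulated with LPS; secreted MCP-1 protein quantified by ELISA in culture supernatant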
Method in brief: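 Secreted MCP-1 read by ELISA at 24 h post-dosing in an LPS-activated co-culture of endothelial cells with peripheral blood mononuclear cells. Fits run in both directions, DMSO as baseline; parallel SRB staining tracks overt cytotoxicity.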

[3] = BSK_LPS_PGE2: BioMAP Diversity Plus: LPS Assay for Prostaglandin E2 (PGE2) Biomarker Activity (AID 2283082); conditions: primary human HUVEC with PBMC; actives raise or lower the signal;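 on AC50: secreted prostaglandin E2 measured by ELISA in LPS-stimulated co-culture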
Method in brief: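 LPS-activated HUVEC/PBMC co-culture; cmpd dosed, 24 h; PGE2 by ELISA; bidirectional fit vs DMSO; SRB (0.1%, TCA-fixed, 560 nm) in parallel plates for overt cytotox.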

[4] = read-out: Macrophage colony-stimulating factor (MCSF), CSF1 (gene 1435); test: BSK_LPS_MCSF: BioMAP Diversity Plus: LPS Assay for Macrophage colony-stimulating factor (MCSF) Biomarker Activity (AID 2283083); conditions: primary human HUVEC with PBMC; actives raise or lower the signal
Method in brief: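 Bidirectional fitting against DMSO was applied to M-CSF levels read by ELISA at 24 h post-dose. The system pairs human umbilical vein endothelium with peripheral blood mononuclear cells; parallel SRB staining tracked cytotoxicity.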

[5] = read-out: Tissue Factor, F3 (gene 2152); test: BSK_LPS_TissueFactor: BioMAP Diversity Plus: LPS Assay for Tissue Factor Biomarker Activity (AID 2283084); conditions: primary human HUVEC with PBMC; actives raise or lower the signal
Method in brief: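 Compound was added to an endothelial cell/PBMC co-culture, and after 24 h tissue factor (CD142) was read by ELISA. Gain or loss of signal was fitted against a DMSO baseline, and parallel SRB staining (560 nm) tracked overt cytotoxicity.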

[6] = read-out: Tumor necrosis factor (Homo sapiens) (UniProt P01375); test: BSK_LPS_TNFa: BioMAP Diversity Plus: LPS Assay for Tumour Necrosis Factor alpha (TNFa) Biomarker Activity (AID 2283085); conditions: primary human HUVEC with PBMC; actives raise or lower the signal
Method in brief: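 Read-out is ELISA of TNFa in primary human endothelial cell–PBMC co-cultures at 24 h after compound. Activity in either direction was fitted against DMSO.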

[7] = read-out: Vascular cell adhesion molecule 1 (VCAM1), VCAM1 (gene 7412); test: BSK_LPS_VCAM1: BioMAP Diversity Plus: LPS Assay for Vascular cell adhesion molecule 1 (VCAM1) Biomarker Activity (AID 2283086); conditions: primary human HUVEC with PBMC; actives raise or lower the signal
Method in brief: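 HUVEC + PBMC co-culture, LPS system; compound 24 h; VCAM-1 by ELISA; bidirectional fit vs DMSO control; parallel SRB (0.1%, TCA-fixed, 560 nm) for cytotoxicity.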

CD38, CD38 (gene 952) = test: BSK_SAg_CD38: BioMAP Diversity Plus: SAg Assay for CD38 Biomarker Activity (AID 2283087); conditions: primary human HUVEC with PBMC; actives raise or lower the signal
Method in brief: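 Human HUVEC plus PBMC co-culture stimulated with superantigen; CD38 measured by ELISA 24 h after chemical dosing. Fluorescence read-out, bidirectional fit against DMSO; cytotoxicity tracked in parallel by SRB and Alamar Blue.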

CD40, CD40 (gene 958) = test: BSK_SAg_CD40: BioMAP Diversity Plus: SAg Assay for CD40 Biomarker Activity (AID 2283088); conditions: primary human HUVEC with PBMC; actives raise or lower the signal
Method in brief: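 CD40 is measured by fluorescence ELISA in an endothelial/PBMC primary human co-culture at 24 h post-dose. Fitting is bidirectional, DMSO baseline. Parallel SRB staining (560 nm) flags cytotoxicity.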

CD69, CD69 (gene 969) = test: BSK_SAg_CD69: BioMAP Diversity Plus: SAg Assay for CD69 Biomarker Activity (AID 2283089); conditions: primary human HUVEC with PBMC; actives raise or lower the signal;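 on AC50: cell surface CD69 protein quantified by ELISA with fluorescence detection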
Method in brief: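 Primary human vascular co-culture (umbilical vein endothelium with peripheral blood mononuclear cells) exposed to test chemical for 24 h. CD69 levels quantified by fluorescence ELISA; DMSO served as negative control for bidirectional fitting.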

[8] = read-out: Monocyte Chemoattractant Protein-1 (MCP1), CCL2 (gene 6347); test: BSK_SAg_MCP1: BioMAP Diversity Plus: SAg Assay for Monocyte Chemoattractant Protein-1 (MCP1) Biomarker Activity (AID 2283090); conditions: primary human HUVEC with PBMC; actives raise or lower the signal
Method in brief: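 MCP-1 levels in the endothelial–PBMC SAg co-culture were quantified by ELISA at 24 h post-dosing; both increases and decreases versus DMSO scored. Cytotoxicity monitored by SRB total protein in parallel cultures.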

[9] = read-out: E-selectin (Homo sapiens) (UniProt P16581); test: BSK_SAg_Eselectin: BioMAP Diversity Plus: SAg Assay for Eselectin Biomarker Activity (AID 2283091); conditions: primary human HUVEC with PBMC; actives raise or lower the signal
Method in brief: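 Cell-surface E-selectin is read by ELISA at 24 h in the SAg co-culture of HUVEC and PBMC. Curves are fitted in both directions relative to DMSO. Parallel SRB total-protein staining tracks overt toxicity.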

[10] = read-out: Monokine induced gamma interferon (MIG), CXCL9 (gene 4283); test: BSK_SAg_MIG: BioMAP Diversity Plus: SAg Assay for Monokine induced gamma interferon (MIG) Biomarker Activity (AID 2283092); conditions: primary human HUVEC with PBMC; actives raise or lower the signal
Method in brief: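 Endothelial cells and PBMC were co-cultured, exposed to test chemicals, and sampled 24 h later. MIG was measured by ELISA, and responses were fitted in both directions relative to DMSO.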

[11] = BSK_SAg_PBMCCytotoxicity: PBMC Cytotoxicity Assessment in the BioMAP Diversity Plus: SAg Assay (AID 2283093); conditions: primary human HUVEC with PBMC;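 further: PBMC viability measured as Alamar Blue reduction fluorescence at 546/580 nm; fitted both ways against DMSO so a hit may be loss or gain of signal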;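 on AC50: PBMC superantigen activated with SEB plus TSST-1 one hour after compound addition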
Method in brief: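 Human umbilical vein endothelial cells co-cultured with PBMC; PBMC (75,000/well) pre-treated with compound 1 h, then activated with SEB and TSST-1 (20 ng/mL final each) for 90 h. Alamar Blue added 6 h, fluorescence 546/580 nm; bidirectional fit versus DMSO.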

[12] = read-out: Interleukin-8 (IL8), CXCL8 (gene 3576); test: BSK_SAg_IL8: BioMAP Diversity Plus: SAg Assay for Interleukin-8 (IL8) Biomarker Activity (AID 2283094); conditions: primary human HUVEC with PBMC; actives raise or lower the signal
Method in brief: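 ELISA read-out of IL-8 in a primary human vascular co-culture (umbilical vein endothelium plus PBMC), taken 24 h after compound addition. Values derive from bidirectional fits against DMSO negative controls.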

[13] = BSK_SAg_Proliferation: Cell Proliferation Assessment in the BioMAP Diversity Plus: SAg Assay (AID 2283095); conditions: primary human HUVEC with PBMC;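 further: relative cell number as total protein by SRB absorbance in sub-confluent culture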
Method in brief: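 Cells (endothelium plus PBMC, human primary) were dosed with chemical, cultured 96 h, fixed in 10% TCA and stained with 0.1% SRB. Absorbance at 560 nm gave relative protein, fitted bidirectionally relative to DMSO.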

[14] = BSK_SAg_SRB: Viability Assessment in the BioMAP Diversity Plus: SAg Assay (AID 2283096); conditions: primary human HUVEC with PBMC;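 further: cells read one day after compound addition; hits may be either gain or loss of signal compared with DMSO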
Method in brief: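 Endothelial/PBMC primary human co-culture; compound 24 h; fix 10% TCA, stain 0.1% SRB, A560; protein content as cytotoxicity proxy; bidirectional curve fit, DMSO = baseline.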

[15] = target: human CYP19A1, CYP19A1 (gene 1588) (UniProt P11511); test: NVS_ADME_hCYP19A1: NovaScreen (NVS) CYP450-related Enzyme Activity (ADME) Assay for human CYP19A1 (AID 2283098; active means hit-call score of the fitted dose curve at least 0.9, where 1 is the maximum)
human CYP19A1, CYP19A1 (gene 1588), sequence (P11511 whole entry, looked up): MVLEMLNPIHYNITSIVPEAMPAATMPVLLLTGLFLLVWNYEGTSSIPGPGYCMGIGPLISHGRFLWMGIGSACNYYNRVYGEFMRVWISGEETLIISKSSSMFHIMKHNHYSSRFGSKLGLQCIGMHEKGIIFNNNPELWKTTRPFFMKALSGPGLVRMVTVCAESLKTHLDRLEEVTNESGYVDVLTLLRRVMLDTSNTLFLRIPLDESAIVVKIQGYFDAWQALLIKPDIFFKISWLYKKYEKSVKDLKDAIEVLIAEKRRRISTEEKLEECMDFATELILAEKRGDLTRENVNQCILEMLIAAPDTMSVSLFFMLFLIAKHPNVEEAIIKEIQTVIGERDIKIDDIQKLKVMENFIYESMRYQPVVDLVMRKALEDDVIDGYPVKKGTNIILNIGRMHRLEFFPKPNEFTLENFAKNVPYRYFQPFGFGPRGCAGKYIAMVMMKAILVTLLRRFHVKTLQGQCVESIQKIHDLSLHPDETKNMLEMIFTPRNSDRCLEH
Method in brief: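 Cell-free enzyme assay with recombinant protein and a specific fluorogenic substrate, read by fluorescence intensity 0.5 h after dosing. Primary screen ran in duplicate at 10 uM; actives were retested in concentration series. Loss of signal versus acetonitrile baseline.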

Measured: AC50

E-selectin (Homo sapiens), sequence (P16581 whole entry, looked up): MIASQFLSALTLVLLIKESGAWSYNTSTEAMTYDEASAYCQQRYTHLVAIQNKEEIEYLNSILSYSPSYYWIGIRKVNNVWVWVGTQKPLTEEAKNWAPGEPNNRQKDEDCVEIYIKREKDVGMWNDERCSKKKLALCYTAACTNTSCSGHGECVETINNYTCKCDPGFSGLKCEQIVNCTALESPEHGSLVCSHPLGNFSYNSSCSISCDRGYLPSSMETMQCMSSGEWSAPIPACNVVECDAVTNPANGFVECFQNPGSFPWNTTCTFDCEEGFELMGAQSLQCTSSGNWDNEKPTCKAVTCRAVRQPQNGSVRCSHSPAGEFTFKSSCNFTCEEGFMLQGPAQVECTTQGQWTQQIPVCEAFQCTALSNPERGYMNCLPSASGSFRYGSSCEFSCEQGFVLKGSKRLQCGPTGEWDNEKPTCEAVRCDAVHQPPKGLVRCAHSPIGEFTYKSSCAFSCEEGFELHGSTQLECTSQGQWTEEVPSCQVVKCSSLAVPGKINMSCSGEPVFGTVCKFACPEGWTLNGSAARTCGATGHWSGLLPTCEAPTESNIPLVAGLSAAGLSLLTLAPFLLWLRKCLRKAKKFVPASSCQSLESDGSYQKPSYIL
Tumor necrosis factor (Homo sapiens), sequence (P01375 whole entry, looked up): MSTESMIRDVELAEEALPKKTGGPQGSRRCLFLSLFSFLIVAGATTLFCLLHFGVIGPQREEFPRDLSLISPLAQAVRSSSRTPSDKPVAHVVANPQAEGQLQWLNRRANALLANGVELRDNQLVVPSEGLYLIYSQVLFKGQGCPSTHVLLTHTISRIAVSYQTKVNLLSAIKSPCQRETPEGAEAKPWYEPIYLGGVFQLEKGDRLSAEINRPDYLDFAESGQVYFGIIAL

O=C(O)CCCOc1ccc(Cl)cc1Cl
active: [3] 15.2 µM
inactive: all other assays above

O=S1OCC2C(CO1)C1(Cl)C(Cl)=C(Cl)C2(Cl)C1(Cl)Cl (stereo unspecified)
inactive: [3] | [15]
active: [1] 16.3 µM | [2] 34.9 µM | [4] 30.2 µM | [5] 31.2 µM | [6] 32.2 µM | [7] 18.3 µM | CD38, CD38 (gene 952) 28.3 µM | CD40, CD40 (gene 958) 16.3 µM | CD69, CD69 (gene 969) 26.9 µM | [8] 35.5 µM | [9] 36.7 µM | [10] 34.4 µM | [11] 16.1 µM | [12] 36.6 µM | [13] 14.2 µM | [14] 29 µM
